Measured values published in PubChem BioAssay AID493194 (Broad Institute, 2011).
Results with a measured potency or affinity are listed apart. Inconclusive results are not listed. Activity calls are given as the source filed them.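 How the source made its calls: active means a valid curve of falling signal whose half-effect concentration is at most ten times the top tested dose; inconclusive means flat curve at 30 to 70% inhibition, or poor fit; inactive means signal rise, flat within 30%, or potency beyond limit.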

Each molecule was assayed against Scavenger receptor class B member 1 (Mus musculus) (UniProt Q61009) (assay: inhibitors of SR-BI mediated HDL lipid uptake, dose response, ldlA[mSR-BI] cells, fluorescence, cherry pick (AID 493194;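 further: CHO cells lacking LDL receptor and overexpressing mouse SR-BI; cellular uptake of fluorescently labeled HDL measured as cell fluorescence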)). Details: CHO ldlA[mSR-BI] DiI-HDL uptake fluorescence, 3 h; series mostly up to 35 µM.
Chain of Scavenger receptor class B member 1 (Mus musculus) (Q61009 whole entry, looked up): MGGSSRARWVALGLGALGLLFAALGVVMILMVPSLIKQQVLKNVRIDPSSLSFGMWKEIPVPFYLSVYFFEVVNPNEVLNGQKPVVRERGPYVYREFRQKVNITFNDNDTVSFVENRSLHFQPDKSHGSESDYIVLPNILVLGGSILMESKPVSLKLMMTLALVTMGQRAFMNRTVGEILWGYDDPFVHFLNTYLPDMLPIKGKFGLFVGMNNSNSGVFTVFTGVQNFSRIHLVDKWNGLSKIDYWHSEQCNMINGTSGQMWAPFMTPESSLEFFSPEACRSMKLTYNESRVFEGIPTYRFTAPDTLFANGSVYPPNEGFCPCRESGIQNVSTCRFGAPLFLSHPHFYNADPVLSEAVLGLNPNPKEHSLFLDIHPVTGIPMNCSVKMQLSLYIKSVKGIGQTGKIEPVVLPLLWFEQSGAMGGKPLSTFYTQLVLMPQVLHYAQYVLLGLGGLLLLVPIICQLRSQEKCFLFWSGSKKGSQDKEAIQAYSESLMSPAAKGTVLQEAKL

outcome, inactive:
CC1Cc2ccccc2N1CC(=O)Nc1ccc(N2CCOCC2)cc1 (stereo not drawn)
CCc1cc(CNC(=O)C2CCC(=O)N(CCc3cccc(F)c3)C2)on1 (stereo not drawn)
CN(Cc1cc(Cl)cc(Cl)c1O)Cc1c(O)ccc2ccccc12
C=CCN(CC=C)C(=O)COn1nnc2ccc(S(=O)(=O)N3CCOCC3)cc21
O=C(Nc1cccc(NC(=O)c2ccccc2[N+](=O)[O-])c1)c1ccccc1Cl
CN(C(=O)COn1nnc2ccc(S(=O)(=O)N3CCOCC3)cc21)c1ccccc1
COc1ccc(C2c3sc(=O)[nH]c3SC3C4CCC(C4)C23)cc1OC (stereo not drawn)
COC(=O)c1cc2c(ccn2-c2ccc(F)cc2)n1Cc1ccc(C#N)cc1
COCCN(Cc1cn(C)nc1-c1ccc(Oc2ccccc2)cc1)C(C)C
COc1ccc(C2/C=C\CN(S(=O)(=O)c3ccc(-c4ccccc4)cc3)CC(=O)N2Cc2ccc(F)cc2)cc1 (stereo not drawn)
Cc1cc(=O)oc2cc(OCC(=O)N3CCN(C(=O)C4COc5ccccc5O4)CC3)c(Cl)cc12 (stereo not drawn)
O=C(CN1CCN(CC(=O)Nc2ccc3c(c2)OC2(CCCCC2)O3)CC1)Nc1cccc(F)c1
O=C(NC1CCCC1)C(c1c[nH]c2ccccc12)N(C(=O)Cn1nnc(-c2ccc(Cl)cc2)n1)c1ccccc1 (stereo not drawn)
CCn1c(C)c(C)c2cc(C(=O)Nc3cccc(Cl)c3)ccc21
CCOC(=O)N1CCN(CC(O)COC2CC(C)CCC2C(C)C)CC1 (stereo not drawn)
C/C=C/COC(=O)c1[nH]c2c(c1C)C(=O)CC(c1ccco1)C2 (stereo not drawn)
CN(C)S(=O)(=O)N1CCN(C(=O)N(c2ccccc2)c2ccccc2)CC1
O=C(O)CC(C(=O)Nc1cccc(C(F)(F)F)c1)C1CCCO1 (stereo not drawn)
CC(=O)c1ccc(N2CCN(C(=O)/C=C/c3ccc(S(=O)(=O)NCc4ccco4)cc3)CC2)cc1
CCCC(=O)Nc1ccc(Cl)c(NC(=O)c2cccc(OC)c2)c1
O=C(Nc1cccc(S(=O)(=O)N2CCOCC2)c1)C1CCN(S(=O)(=O)c2ccccc2)CC1
Cc1nn(Cc2c(Cl)cccc2Cl)c(C)c1NC(=O)CCCn1nc([N+](=O)[O-])c(Cl)c1C
COc1ccccc1CNC(=O)C1CCC(CNC(=O)[C@@H]2Cc3ccccc3CN2)CC1 (stereo partly drawn)
Cc1c(C(=O)Nc2cccc(Cl)c2)c2ccccn2c1CCc1ccncc1
CSc1ccccc1OCc1cc(C(=O)N(C)Cc2c(C)n[nH]c2C)no1
O=C(Nc1cccc(NC(=O)c2ccccc2Cl)c1)c1ccc(F)cc1
O=C(C1=COCCO1)N(Cc1nnc(-c2ccccc2Cl)o1)C1CC1
CC(=O)Nc1ccc(S(=O)(=O)N2CCC(C(=O)NCCC(=O)NCc3ccccc3)CC2)cc1
CCCOc1ccc(C(=O)Nc2ccc(S(=O)(=O)N3C[C@@H]4C[C@@H](C3)c3cccc(=O)n3C4)cc2)cc1
COC(=O)/C=C/c1ccc2c(c1)S(=O)(=O)N(c1cccc(OC)c1)[C@H]2CC(=O)OC
O=C(Nc1ccccc1)C1=C(O)CC(c2ccoc2)CC1=Nc1ccccc1 (stereo not drawn)
COc1ccc(C(=O)N2CCN(c3ccc([N+](=O)[O-])c(NCCc4ccc(OC)c(OC)c4)c3)CC2)cc1
N#Cc1ccc(C(=O)N2CCC3CC2c2cc(-c4ccc(F)cc4)ccc23)cc1 (stereo not drawn)
COc1ccc(-c2nnn(CC(=O)N(C3CCCCC3)C(C)C(=O)NC3CCCC3)n2)cc1OC (stereo not drawn)
COc1ccc(C2C(C#N)=C(N)N(c3ccccc3C#N)C3=C2C(=O)CCC3)cc1CN1CCCC1 (stereo not drawn)
COc1ccc(OC)c(CCNC(=O)c2ccc(NC3=NC4CS(=O)(=O)CC4S3)cc2)c1 (stereo not drawn)
CC(=O)Nc1cccc(NC(=O)c2ccc3c(c2)CCN3S(=O)(=O)c2ccccc2)c1
COc1ccc(CN2CCN(C(=O)c3ccc(S(=O)(=O)NCc4ccco4)cc3)CC2)cc1F
